# Key:
# [1] = target: T1, Serine/threonine-protein kinase ULK2 (Homo sapiens) (UniProt Q8IYT8); conditions: at 1 µM
# T1 sequence (whole entry): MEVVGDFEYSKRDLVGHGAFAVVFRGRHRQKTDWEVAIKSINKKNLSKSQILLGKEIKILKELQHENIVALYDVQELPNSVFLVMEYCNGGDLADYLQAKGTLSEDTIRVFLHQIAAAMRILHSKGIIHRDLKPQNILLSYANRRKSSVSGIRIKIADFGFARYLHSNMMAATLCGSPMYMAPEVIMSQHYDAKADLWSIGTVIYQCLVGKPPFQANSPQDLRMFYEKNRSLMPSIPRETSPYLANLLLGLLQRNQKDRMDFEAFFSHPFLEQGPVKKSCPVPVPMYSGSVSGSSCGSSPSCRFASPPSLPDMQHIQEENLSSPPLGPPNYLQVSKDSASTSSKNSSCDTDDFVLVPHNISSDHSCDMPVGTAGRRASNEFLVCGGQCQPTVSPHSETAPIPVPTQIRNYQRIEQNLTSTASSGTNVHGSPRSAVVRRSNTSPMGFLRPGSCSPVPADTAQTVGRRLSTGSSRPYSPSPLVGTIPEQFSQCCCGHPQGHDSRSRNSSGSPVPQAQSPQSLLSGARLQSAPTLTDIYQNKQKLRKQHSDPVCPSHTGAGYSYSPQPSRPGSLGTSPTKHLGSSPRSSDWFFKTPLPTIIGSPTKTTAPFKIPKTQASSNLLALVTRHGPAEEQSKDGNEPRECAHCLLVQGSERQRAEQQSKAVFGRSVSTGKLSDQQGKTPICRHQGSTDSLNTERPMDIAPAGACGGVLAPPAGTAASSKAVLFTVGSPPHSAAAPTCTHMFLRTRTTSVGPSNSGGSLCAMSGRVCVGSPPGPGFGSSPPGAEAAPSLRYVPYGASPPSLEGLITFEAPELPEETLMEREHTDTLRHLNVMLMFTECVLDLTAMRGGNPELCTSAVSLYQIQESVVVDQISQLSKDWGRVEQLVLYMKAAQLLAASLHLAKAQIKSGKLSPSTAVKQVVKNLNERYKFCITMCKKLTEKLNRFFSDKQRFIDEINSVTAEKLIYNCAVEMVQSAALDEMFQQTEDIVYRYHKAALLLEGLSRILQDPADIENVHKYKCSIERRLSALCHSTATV
# [2] = target: T1, Serine/threonine-protein kinase ULK2 (Homo sapiens); conditions: at 10 µM
# [3] = target: Serine/threonine-protein kinase VRK2 (Homo sapiens) (UniProt Q86Y07); conditions: at 1 µM
# [4] = target: Serine/threonine-protein kinase VRK2 (Homo sapiens) (UniProt Q86Y07); conditions: at 10 µM
# [5] = target: Serine/threonine-protein kinase WNK2 (Homo sapiens) (UniProt Q9Y3S1); conditions: at 1 µM
# [6] = target: Serine/threonine-protein kinase WNK2 (Homo sapiens) (UniProt Q9Y3S1); conditions: at 10 µM
# [7] = target: Serine/threonine-protein kinase WNK3 (Homo sapiens) (UniProt Q9BYP7); conditions: at 1 µM
# [8] = target: T2, Serine/threonine-protein kinase ULK3 (Homo sapiens) (UniProt Q6PHR2); conditions: at 1 µM
# T2 sequence (whole entry): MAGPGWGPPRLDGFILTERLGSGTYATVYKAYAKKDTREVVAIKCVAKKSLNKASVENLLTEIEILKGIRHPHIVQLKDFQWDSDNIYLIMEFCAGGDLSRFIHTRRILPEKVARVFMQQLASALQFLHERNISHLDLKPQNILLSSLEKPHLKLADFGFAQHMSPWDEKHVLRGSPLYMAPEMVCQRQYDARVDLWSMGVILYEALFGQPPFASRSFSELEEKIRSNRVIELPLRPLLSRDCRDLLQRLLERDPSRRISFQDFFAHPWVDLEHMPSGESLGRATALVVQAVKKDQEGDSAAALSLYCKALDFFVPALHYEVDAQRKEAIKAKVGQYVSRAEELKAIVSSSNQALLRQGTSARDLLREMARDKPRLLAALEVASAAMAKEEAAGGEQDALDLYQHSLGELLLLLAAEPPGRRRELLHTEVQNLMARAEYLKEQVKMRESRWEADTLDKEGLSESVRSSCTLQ
# [9] = target: T2, Serine/threonine-protein kinase ULK3 (Homo sapiens); conditions: at 10 µM
# [10] = target: Serine/threonine-protein kinase WNK3 (Homo sapiens) (UniProt Q9BYP7); conditions: at 10 µM
# Sequence of Serine/threonine-protein kinase WNK3 (Homo sapiens) (Q9BYP7 whole entry): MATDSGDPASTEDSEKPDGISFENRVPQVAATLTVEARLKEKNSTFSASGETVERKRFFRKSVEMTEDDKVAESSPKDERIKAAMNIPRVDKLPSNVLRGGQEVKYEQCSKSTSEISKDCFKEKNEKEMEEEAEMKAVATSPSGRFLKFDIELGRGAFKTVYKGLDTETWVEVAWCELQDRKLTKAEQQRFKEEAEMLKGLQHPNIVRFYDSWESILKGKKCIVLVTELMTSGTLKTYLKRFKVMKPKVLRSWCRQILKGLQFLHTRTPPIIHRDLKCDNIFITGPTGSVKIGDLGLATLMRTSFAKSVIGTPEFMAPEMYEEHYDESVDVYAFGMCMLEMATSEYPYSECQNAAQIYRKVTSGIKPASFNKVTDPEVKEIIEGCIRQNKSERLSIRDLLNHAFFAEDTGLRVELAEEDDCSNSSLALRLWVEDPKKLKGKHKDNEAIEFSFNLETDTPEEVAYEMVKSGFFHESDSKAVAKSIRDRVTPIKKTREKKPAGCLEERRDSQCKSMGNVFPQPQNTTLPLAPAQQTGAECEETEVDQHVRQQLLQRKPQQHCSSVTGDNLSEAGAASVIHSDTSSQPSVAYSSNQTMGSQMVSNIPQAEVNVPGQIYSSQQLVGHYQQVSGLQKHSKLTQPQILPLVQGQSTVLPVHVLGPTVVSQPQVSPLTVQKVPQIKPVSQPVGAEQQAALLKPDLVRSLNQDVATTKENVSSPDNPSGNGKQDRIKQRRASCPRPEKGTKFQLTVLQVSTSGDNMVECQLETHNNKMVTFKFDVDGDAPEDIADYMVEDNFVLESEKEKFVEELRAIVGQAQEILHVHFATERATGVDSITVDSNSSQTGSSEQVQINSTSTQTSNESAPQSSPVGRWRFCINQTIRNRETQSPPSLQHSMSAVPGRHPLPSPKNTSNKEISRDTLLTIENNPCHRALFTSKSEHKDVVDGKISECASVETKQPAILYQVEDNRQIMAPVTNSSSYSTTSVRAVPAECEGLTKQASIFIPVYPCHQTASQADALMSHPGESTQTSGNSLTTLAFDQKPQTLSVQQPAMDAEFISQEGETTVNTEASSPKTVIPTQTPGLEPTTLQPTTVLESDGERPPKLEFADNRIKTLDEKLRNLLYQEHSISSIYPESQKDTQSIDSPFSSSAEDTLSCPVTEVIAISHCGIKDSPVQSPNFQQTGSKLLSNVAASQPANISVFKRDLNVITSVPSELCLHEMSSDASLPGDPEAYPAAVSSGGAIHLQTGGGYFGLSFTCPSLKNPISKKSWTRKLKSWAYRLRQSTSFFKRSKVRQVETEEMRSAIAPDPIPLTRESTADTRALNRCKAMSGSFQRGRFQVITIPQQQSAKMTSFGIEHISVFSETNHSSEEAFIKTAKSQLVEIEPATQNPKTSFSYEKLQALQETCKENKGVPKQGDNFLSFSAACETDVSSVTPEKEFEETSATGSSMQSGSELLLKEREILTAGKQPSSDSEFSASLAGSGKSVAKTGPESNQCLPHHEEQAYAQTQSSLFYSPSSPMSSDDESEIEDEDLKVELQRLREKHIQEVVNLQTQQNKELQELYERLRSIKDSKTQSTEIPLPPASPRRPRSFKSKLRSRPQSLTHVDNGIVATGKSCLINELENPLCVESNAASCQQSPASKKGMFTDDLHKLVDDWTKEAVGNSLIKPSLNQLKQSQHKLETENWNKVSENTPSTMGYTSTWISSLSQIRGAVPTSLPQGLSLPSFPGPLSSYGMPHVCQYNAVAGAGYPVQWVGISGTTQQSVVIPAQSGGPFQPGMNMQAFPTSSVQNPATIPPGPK
# Sequence of Serine/threonine-protein kinase WNK2 (Homo sapiens) (Q9Y3S1 whole entry): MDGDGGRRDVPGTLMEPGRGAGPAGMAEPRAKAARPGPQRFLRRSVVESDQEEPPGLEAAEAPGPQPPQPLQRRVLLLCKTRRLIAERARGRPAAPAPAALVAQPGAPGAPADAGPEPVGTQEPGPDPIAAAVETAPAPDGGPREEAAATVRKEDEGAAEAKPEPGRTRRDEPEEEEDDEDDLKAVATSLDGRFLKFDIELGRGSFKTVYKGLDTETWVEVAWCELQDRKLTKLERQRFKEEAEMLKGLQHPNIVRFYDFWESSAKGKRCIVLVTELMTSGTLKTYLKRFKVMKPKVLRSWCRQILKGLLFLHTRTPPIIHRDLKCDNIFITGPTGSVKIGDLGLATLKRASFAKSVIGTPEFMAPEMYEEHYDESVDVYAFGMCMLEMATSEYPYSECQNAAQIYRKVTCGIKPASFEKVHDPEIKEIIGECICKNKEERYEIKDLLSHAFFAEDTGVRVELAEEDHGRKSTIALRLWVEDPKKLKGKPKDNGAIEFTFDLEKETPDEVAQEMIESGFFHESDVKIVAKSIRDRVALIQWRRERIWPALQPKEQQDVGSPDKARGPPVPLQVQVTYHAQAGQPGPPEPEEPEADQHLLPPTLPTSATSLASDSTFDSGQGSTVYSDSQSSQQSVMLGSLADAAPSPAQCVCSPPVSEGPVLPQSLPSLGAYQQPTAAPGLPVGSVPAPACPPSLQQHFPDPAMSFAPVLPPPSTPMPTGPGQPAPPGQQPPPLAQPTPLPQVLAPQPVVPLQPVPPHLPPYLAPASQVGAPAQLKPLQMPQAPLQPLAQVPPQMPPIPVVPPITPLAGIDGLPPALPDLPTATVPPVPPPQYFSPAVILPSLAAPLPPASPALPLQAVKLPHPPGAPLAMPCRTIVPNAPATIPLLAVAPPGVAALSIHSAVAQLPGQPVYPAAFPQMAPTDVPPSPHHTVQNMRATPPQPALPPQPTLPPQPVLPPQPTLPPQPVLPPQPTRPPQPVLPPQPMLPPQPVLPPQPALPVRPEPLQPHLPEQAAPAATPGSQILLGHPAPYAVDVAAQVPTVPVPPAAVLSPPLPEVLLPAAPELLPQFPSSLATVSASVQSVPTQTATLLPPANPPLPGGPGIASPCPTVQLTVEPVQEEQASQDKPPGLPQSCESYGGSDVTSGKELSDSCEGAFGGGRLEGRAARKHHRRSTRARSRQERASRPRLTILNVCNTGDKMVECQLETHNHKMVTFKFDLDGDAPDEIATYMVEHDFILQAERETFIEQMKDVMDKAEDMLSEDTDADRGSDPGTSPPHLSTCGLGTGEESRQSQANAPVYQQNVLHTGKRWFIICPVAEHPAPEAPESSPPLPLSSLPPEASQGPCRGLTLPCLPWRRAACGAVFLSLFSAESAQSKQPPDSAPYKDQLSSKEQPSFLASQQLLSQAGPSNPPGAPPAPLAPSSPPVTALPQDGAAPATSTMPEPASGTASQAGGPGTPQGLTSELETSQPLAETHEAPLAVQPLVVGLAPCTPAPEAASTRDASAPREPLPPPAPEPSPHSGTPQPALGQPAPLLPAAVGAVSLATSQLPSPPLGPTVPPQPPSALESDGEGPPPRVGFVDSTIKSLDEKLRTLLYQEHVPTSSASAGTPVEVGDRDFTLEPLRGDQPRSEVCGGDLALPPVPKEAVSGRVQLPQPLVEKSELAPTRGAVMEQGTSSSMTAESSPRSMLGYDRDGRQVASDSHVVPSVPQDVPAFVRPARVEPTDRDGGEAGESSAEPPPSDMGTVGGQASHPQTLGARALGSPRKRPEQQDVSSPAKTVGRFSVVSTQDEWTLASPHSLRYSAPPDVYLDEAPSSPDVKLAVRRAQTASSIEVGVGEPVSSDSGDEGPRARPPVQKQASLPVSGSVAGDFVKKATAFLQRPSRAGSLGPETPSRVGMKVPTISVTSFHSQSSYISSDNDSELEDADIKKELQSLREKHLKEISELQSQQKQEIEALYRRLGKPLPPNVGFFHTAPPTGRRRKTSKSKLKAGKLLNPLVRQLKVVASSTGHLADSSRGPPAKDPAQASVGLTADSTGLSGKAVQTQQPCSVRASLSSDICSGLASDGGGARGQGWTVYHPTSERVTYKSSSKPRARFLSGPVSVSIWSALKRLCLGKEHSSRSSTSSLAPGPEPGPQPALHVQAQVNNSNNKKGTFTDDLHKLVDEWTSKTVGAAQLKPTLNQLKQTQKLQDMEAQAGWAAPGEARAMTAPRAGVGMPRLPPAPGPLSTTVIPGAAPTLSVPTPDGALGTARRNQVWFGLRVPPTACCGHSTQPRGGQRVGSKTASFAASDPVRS
# Sequence of Serine/threonine-protein kinase VRK2 (Homo sapiens) (Q86Y07 whole entry): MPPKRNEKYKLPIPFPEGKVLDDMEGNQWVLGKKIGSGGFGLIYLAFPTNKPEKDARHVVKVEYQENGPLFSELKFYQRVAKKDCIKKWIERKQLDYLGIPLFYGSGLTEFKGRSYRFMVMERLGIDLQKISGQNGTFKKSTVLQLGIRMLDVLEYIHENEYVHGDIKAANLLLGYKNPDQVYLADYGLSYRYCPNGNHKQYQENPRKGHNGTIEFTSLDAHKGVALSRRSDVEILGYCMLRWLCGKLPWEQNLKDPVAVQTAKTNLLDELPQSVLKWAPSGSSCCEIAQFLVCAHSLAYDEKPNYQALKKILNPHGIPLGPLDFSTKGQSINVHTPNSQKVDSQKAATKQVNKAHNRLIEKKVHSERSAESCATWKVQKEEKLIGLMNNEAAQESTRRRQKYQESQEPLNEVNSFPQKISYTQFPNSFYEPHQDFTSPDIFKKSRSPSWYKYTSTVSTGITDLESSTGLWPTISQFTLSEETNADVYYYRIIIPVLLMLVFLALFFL
SMILES,residual activity [1],residual activity [2],residual activity [3],residual activity [4],residual activity [5],residual activity [6],residual activity [7],residual activity [8],residual activity [9],residual activity [10]
CN[C@@H]1C[C@H]2O[C@@](C)([C@@H]1OC)n1c3ccccc3c3c4c(c5c6ccccc6n2c5c31)C(=O)NC4,2%,0%,108% (inactive),90%,92% (inactive),30%,88% (inactive),,,
N/C(=N\[N+](=O)[O-])N/N=C\c1ccc(-c2cccc([N+](=O)[O-])c2)o1,,,,,,,,92%,88%,
CCc1nc(-c2ccc(OC)cc2)[nH]c1-c1ccncc1,115%,105%,113% (inactive),101%,112% (inactive),100%,,,,108%
O=C1c2ccccc2-c2nc3nnnn3nc21,110%,103%,116% (inactive),102%,,,115% (inactive),,,103%
O=c1[nH]c2ccccc2n1C1CCN(Cc2ccc(-c3nc4cc5[nH]cnc5cc4nc3-c3ccccc3)cc2)CC1,108%,106%,109% (inactive),93%,117% (inactive),83%,116% (inactive),100%,95%,85%
c1cc(-c2cnn3cc(-c4ccc(OCCN5CCCCC5)cc4)cnc23)ccn1,50%,17%,119% (inactive),,,,,84%,48%,
C[S+]([O-])c1ccc(-c2nc(-c3ccc(F)cc3)c(-c3ccncc3)[nH]2)cc1 (centres undefined),120%,101%,114% (inactive),96%,117% (inactive),101%,110% (inactive),104%,104%,100%
COc1cc2ncnc(Nc3ccc(OCc4ccccc4)cc3)c2cc1OC,102%,93%,112% (inactive),97%,93% (inactive),55%,95% (inactive),104%,69%,64%
COc1ccc2c(c1)/C(=C/c1cnc[nH]1)C(=O)N2,81%,23%,,66%,,,,80%,23%,96%
COc1cc(OC)c(/C=C2\C(=O)Nc3ccccc32)c(OC)c1,,99%,83% (inactive),32%,89% (inactive),78%,93% (inactive),95%,95%,83%
CCn1cnc2c(Nc3cccc(Cl)c3)nc(N[C@@H]3CCCC[C@@H]3N)nc21,54%,15%,94% (inactive),48%,88% (inactive),45%,87% (inactive),40%,8%,56%
COC(=O)[C@@]1(O)C[C@H]2O[C@]1(C)n1c3ccccc3c3c4c(c5c6ccccc6n2c5c31)C(=O)NC4,7%,0%,100% (inactive),101%,63% (inactive),12%,70% (inactive),0%,1%,8%
O=C1NC(=O)c2c1c1c3ccccc3n3c1c1c2c2ccccc2n1C1CCC3O1,,,,,100% (inactive),99%,94% (inactive),58%,58%,90%
O=C1Nc2ccc3ncsc3c2/C1=C/c1c[nH]cn1,37%,6%,75% (inactive),26%,89% (inactive),57%,84% (inactive),42%,7%,67%
COc1ccc2c(c[n+](C)c3c4cc5c(cc4ccc23)OCO5)c1OC,,94%,110% (inactive),91%,,76%,,,96%,84%
O=[N+]([O-])/C=C/c1ccc2c(c1)OCO2,102%,92%,101% (inactive),91%,109% (inactive),88%,88% (inactive),111%,91%,94%
CC(C)(C)c1cc(C=C(C#N)C#N)cc(Br)c1O,113%,112%,101% (inactive),105%,114% (inactive),114%,111% (inactive),110%,99%,105%
CC(C)[C@H](CO)Nc1nc(Nc2cccc(Cl)c2)c2ncn(C(C)C)c2n1,83%,39%,85% (inactive),30%,91% (inactive),46%,82% (inactive),39%,7%,51%
